Targets with a hit are over-represented here; the source holds about 8,800 in all. About 0.5% of all pairs of compound and target were hits. Values without a mark were called inactive.
What follows are targets tested with c1ccc([C@@H]2C[C@H]2NC2CCNCC2)cc1 (assay: log2 fold change, soluble protein after heating vs DMSO (PISA); higher = thermal stabilisation; K562 lysate, 10 uM; active = over 0.2 and 3.5 SD of the protein, either way, in both replicates (recomputed)).
Summary of the method: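 Quantification was by TMTpro 16plex LC-MS/MS with equalised channel sums, applied to the supernatant after 21,000xg for 90 min. Samples were crude K562 extract at 1 mg/mL protein in PBS pH 7.4 with 1 mM MgCl2, treated with 10 μM compound for 30 min, heated for 3 min across 48°C-58°C, pooled and brought to 0.5% NP-40 at 4°C. Values are log-two fold changes in thermal stability relative to solvent controls, from duplicates.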

Sequence of UniProt P31947 (P31947 whole entry, looked up): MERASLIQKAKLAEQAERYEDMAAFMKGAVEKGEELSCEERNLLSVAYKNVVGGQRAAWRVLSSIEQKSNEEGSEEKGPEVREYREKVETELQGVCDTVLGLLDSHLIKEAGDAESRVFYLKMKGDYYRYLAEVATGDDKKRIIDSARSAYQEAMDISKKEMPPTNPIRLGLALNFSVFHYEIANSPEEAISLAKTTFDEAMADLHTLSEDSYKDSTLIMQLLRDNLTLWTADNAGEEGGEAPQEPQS
Sequence of UniProt P08047 (P08047 whole entry, looked up): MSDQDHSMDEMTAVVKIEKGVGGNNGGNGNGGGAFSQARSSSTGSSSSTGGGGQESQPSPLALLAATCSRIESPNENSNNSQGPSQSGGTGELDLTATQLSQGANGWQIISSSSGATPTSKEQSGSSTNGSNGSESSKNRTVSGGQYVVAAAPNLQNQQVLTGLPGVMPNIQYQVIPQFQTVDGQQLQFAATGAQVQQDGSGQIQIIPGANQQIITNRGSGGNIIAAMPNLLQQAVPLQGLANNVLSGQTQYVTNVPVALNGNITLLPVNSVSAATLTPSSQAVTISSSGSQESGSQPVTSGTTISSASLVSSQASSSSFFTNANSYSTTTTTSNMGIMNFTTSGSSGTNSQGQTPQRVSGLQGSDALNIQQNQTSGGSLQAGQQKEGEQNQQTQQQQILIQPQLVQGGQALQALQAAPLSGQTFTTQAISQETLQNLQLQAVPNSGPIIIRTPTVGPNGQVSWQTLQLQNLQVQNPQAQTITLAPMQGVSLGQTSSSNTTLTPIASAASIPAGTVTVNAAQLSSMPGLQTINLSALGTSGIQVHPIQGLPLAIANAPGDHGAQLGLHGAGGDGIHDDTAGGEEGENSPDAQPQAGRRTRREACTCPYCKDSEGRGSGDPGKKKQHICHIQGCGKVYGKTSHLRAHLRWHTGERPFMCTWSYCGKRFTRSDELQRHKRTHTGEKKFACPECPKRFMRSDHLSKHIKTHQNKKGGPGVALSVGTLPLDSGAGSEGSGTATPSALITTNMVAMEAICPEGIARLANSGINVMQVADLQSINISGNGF
Sequence of UniProt Q96SB4 (Q96SB4 whole entry, looked up): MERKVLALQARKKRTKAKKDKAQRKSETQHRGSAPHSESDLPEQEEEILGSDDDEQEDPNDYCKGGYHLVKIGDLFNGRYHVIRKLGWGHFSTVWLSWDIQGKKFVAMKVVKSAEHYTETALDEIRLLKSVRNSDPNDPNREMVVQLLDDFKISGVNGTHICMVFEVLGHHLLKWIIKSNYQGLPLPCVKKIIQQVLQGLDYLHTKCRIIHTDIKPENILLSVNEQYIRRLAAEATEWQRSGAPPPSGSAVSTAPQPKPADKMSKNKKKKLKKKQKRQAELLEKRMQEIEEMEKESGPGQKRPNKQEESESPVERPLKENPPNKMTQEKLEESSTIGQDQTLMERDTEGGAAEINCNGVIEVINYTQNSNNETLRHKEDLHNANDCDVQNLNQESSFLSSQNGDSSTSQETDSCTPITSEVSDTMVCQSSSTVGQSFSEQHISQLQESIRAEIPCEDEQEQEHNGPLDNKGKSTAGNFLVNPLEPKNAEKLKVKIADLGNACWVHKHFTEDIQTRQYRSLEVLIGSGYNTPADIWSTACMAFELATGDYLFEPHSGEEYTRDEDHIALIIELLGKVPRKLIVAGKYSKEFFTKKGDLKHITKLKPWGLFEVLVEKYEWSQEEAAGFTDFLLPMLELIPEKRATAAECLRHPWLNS
Sequence of UniProt Q14534 (Q14534 whole entry, looked up): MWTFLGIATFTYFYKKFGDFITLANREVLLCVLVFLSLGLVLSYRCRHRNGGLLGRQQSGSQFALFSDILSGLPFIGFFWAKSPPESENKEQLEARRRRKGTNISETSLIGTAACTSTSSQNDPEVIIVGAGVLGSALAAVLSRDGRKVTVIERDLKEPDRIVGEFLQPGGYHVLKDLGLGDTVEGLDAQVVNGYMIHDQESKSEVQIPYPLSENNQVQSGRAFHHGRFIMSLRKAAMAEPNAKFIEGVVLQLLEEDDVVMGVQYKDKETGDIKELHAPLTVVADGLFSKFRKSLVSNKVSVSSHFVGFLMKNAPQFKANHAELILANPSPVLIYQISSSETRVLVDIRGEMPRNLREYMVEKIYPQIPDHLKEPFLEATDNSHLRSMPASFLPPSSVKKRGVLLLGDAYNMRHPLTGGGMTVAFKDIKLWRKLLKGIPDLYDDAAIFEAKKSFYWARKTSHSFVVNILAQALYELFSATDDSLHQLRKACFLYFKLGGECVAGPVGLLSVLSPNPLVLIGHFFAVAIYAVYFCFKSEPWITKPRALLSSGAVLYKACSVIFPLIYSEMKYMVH
Sequence of UniProt Q08AE8 (Q08AE8 whole entry, looked up): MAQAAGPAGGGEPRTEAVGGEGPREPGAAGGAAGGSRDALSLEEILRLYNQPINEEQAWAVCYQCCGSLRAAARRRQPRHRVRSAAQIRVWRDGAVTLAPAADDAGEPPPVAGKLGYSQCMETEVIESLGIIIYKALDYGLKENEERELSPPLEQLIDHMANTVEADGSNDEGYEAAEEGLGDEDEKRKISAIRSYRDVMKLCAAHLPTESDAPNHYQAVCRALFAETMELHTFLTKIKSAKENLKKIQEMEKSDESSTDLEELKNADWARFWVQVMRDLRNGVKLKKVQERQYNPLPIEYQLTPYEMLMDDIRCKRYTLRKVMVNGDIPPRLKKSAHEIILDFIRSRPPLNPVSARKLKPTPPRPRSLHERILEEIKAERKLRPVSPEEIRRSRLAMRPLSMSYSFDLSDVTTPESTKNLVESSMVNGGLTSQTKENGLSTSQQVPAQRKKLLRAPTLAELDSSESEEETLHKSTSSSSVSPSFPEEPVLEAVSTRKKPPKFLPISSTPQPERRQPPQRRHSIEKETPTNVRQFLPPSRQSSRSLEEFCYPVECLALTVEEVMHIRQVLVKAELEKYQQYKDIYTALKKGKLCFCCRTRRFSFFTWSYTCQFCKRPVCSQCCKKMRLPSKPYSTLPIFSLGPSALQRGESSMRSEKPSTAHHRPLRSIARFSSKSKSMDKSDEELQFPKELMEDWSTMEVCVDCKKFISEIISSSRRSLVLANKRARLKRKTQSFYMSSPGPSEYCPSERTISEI
Sequence of UniProt Q15527 (Q15527 whole entry, looked up): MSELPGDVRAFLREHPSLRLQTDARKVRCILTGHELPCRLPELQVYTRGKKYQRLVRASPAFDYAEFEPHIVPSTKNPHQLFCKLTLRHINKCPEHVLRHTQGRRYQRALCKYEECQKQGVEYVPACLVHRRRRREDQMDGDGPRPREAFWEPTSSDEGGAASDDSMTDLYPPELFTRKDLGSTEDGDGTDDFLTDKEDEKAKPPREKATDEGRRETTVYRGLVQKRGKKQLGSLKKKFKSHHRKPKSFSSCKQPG
Sequence of UniProt Q99961 (Q99961 whole entry, looked up): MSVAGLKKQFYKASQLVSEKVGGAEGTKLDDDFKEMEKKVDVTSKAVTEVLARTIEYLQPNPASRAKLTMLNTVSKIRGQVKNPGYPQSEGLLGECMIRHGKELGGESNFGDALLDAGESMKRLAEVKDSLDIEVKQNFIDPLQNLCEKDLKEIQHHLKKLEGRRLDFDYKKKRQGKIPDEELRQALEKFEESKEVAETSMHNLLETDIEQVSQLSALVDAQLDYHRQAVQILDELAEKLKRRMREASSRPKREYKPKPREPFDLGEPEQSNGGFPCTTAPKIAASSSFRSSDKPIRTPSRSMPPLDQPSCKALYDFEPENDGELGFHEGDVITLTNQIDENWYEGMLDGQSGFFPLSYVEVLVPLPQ
Sequence of UniProt Q9UHW9 (Q9UHW9 whole entry, looked up): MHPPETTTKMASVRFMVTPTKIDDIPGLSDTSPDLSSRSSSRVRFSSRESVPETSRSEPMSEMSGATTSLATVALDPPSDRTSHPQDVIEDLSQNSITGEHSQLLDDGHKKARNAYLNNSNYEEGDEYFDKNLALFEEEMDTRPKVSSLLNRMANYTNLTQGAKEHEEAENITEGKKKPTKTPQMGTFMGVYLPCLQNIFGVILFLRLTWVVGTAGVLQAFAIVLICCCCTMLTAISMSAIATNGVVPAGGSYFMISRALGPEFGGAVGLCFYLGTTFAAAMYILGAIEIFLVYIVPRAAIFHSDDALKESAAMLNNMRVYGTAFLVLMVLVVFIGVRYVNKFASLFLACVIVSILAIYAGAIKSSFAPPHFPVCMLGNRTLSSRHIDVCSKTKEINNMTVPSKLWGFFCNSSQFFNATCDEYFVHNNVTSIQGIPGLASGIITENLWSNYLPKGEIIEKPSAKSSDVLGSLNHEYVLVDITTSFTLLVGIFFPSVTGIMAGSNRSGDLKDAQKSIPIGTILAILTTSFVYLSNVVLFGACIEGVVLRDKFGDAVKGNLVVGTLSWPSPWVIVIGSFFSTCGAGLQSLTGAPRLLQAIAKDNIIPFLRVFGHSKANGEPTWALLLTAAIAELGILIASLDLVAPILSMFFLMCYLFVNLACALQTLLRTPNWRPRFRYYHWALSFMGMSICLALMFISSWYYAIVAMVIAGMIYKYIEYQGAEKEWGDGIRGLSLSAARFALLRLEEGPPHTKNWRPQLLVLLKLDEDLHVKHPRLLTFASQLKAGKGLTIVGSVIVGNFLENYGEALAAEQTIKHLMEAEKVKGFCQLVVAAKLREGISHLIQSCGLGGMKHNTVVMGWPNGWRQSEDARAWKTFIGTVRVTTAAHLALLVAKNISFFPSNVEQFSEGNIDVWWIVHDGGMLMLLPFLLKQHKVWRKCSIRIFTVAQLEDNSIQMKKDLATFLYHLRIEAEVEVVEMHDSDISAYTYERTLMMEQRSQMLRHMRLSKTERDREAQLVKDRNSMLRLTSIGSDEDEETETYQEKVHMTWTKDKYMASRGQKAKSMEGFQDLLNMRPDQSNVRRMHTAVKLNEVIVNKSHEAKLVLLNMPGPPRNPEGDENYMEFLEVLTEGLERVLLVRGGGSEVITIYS
Sequence of UniProt Q9Y3B4 (Q9Y3B4 whole entry, looked up): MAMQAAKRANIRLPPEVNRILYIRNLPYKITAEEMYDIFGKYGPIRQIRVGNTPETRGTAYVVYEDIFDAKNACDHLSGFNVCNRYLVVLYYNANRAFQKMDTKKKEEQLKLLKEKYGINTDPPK

Target | log2 fold change
SP1 (UniProt P08047) | 0
SLC27A4 (UniProt Q6P1M0) | 0.121
SH3GL1 (UniProt Q99961) | 0.003
SFN (UniProt P31947) | 0.046
SRGN (UniProt P10124) | -0.196
SLC38A10 (UniProt Q9HBR0) | -0.04
STK36 (UniProt Q9NRP7) | -0.42
SPA17 (UniProt Q15506) | -0.364
STUB1 (UniProt Q9UNE7) | 0.02
SLC16A1 (UniProt P53985) | -0.245
SPAG5 (UniProt Q96R06) | 0.026
SLC12A6 (UniProt Q9UHW9) | 0.008
TAF1B (UniProt Q53T94) | -0.008
SF3B6 (UniProt Q9Y3B4) | 0
SORBS3 (UniProt O60504) | 0.022
SRPK1 (UniProt Q96SB4) | -0.025
SURF2 (UniProt Q15527) | -0.032
SPIRE1 (UniProt Q08AE8) | -0.212
SQLE (UniProt Q14534) | 0.031
SPG11 (UniProt Q96JI7) | 0.006
SYNE2 isoform 2 (UniProt Q8WXH0) | -0.416
SMC4 (UniProt Q9NTJ3) | 0.055
TADA3 (UniProt O75528) | -0.098
SH3GL3 isoform 3 (UniProt Q99963) | -0.416

— the supplement of paper PMC10849652
